Assay results as given in PubChem BioAssay AID1159580 (chemical genetic matrix, 2015).
The whole screen tested about 5,500 compounds, of which about 2,000 (36%) were called active. About 18% were inconclusive and are not listed. No stated cut-off is given here; in the data, active means normalized growth mostly below about 0.91 (no sharp cut-off); inconclusive means no clear call, values can overlap the other calls; inactive means mostly above about 0.92. The list shows a part of the results.

Assay: chemical genetic growth profiling, strain panel (AID 1159580);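 further: tested at 20 µM; growth read once vehicle control cultures reached saturation at 30 °C; 1 = growth at the plate median or of vehicle wells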
Conditions: growth OD

Measured: normalized growth

CCC(C(=O)O)c1ccccc1 (configuration not stated)
inactive: S. cerevisiae deletion strains, locus YJR075W, strain HOC1, stronger effect = lower value 1 | S. cerevisiae deletion strains, locus YKL009W, strain mrt4, stronger effect = lower value 1.01 | S. cerevisiae deletion strains, locus YKL068W, stronger effect = lower value 0.976 | S. cerevisiae deletion strains, locus YKL085W, strain MDH1 (second series), stronger effect = lower value 0.981 | S. cerevisiae deletion strains, locus YKL085W, strain MDH1, stronger effect = lower value 0.981 | S. cerevisiae deletion strains, locus YKL160W, strain elf1, stronger effect = lower value 0.996 | S. cerevisiae deletion strains, locus YKL190W, strain CNB1, stronger effect = lower value 1.01 | S. cerevisiae deletion strains, locus YKR001C, strain vps1, stronger effect = lower value 0.987 | S. cerevisiae deletion strains, locus YKR026C, strain gcn3, stronger effect = lower value 0.99 | S. cerevisiae deletion strains, locus YKR091W, strain srl3, stronger effect = lower value 0.99 | S. cerevisiae deletion strains, locus YLL001W, strain dnm1, stronger effect = lower value 0.986 | S. cerevisiae deletion strains, locus YLL026W, stronger effect = lower value 0.977 | S. cerevisiae deletion strains, locus YLL041C, strain sdh2, stronger effect = lower value 1 | S. cerevisiae deletion strains, locus YLR027C, strain aat2, stronger effect = lower value 1 | S. cerevisiae deletion strains, locus YLR039C, strain RIC1, stronger effect = lower value 0.958 | S. cerevisiae deletion strains, locus YLR058C, strain SHM2, stronger effect = lower value 1 | S. cerevisiae deletion strains, locus YLR102C, strain apc9, stronger effect = lower value 0.995 | S. cerevisiae deletion strains, locus YLR113W, strain HOG1, stronger effect = lower value 0.912 | S. cerevisiae deletion strains, locus YLR221C, strain rsa3, stronger effect = lower value 0.992 | S. cerevisiae deletion strains, locus YLR258W, strain gsy2, stronger effect = lower value 1 | S. cerevisiae deletion strains, locus YLR262C, strain YPT6 (second series), stronger effect = lower value 1.01 | S. cerevisiae deletion strains, locus YLR262C, strain YPT6, stronger effect = lower value 0.966 | S. cerevisiae deletion strains, locus YLR268W, strain sec22, stronger effect = lower value 1.01 | S. cerevisiae deletion strains, locus YLR320W, strain mms22, stronger effect = lower value 0.989 | S. cerevisiae deletion strains, locus YLR330W, strain CHS5, stronger effect = lower value 1 | S. cerevisiae deletion strains, locus YLR342W, strain FKS1 (second series), stronger effect = lower value 0.994 | S. cerevisiae deletion strains, locus YLR342W, strain FKS1, stronger effect = lower value 0.998 | S. cerevisiae deletion strains, locus YLR357W, strain rsc2, stronger effect = lower value 0.951 | S. cerevisiae deletion strains, locus YLR370C, strain arc18, stronger effect = lower value 0.977 | S. cerevisiae deletion strains, locus YLR371W, strain rom2, stronger effect = lower value 1.01 | S. cerevisiae deletion strains, locus YLR384C, strain iki3, stronger effect = lower value 0.97 | S. cerevisiae deletion strains, locus YLR418C, strain cdc73, stronger effect = lower value 1.03 | S. cerevisiae deletion strains, locus YML016C, strain PPZ1, stronger effect = lower value 1 | S. cerevisiae deletion strains, locus YML032C, strain rad52, stronger effect = lower value 0.997 | S. cerevisiae deletion strains, locus YML120C, strain ndi1, stronger effect = lower value 0.979 | S. cerevisiae deletion strains, locus YML124C, strain tub3, stronger effect = lower value 1 | S. cerevisiae deletion strains, locus YMR058W, strain fet3, stronger effect = lower value 0.986 | S. cerevisiae deletion strains, locus YMR078C, strain ctf18, stronger effect = lower value 0.996 | S. cerevisiae deletion strains, locus YMR125W, strain sto1, stronger effect = lower value 0.977 | S. cerevisiae deletion strains, locus YMR129W, stronger effect = lower value 0.992 | S. cerevisiae deletion strains, locus YMR205C, strain PFK2, stronger effect = lower value 0.996 | S. cerevisiae deletion strains, locus YMR223W, strain ubp8, stronger effect = lower value 1 | S. cerevisiae deletion strains, locus YMR231W, strain pep5, stronger effect = lower value 0.992 | S. cerevisiae deletion strains, locus YMR263W, strain SAP30, stronger effect = lower value 1.01 | S. cerevisiae deletion strains, locus YMR307W, strain GAS1, stronger effect = lower value 1.07 | S. cerevisiae deletion strains, locus YNL067W, strain RPL9B, stronger effect = lower value 1.03 | S. cerevisiae deletion strains, locus YNL071W, strain lat1, stronger effect = lower value 0.989 | S. cerevisiae deletion strains, locus YNL128W, strain TEP1, stronger effect = lower value 1.02 | S. cerevisiae deletion strains, locus YNL153C, strain GIM3, stronger effect = lower value 1 | S. cerevisiae deletion strains, locus YNL183C, strain NPR1, stronger effect = lower value 0.905 | S. cerevisiae deletion strains, locus YNL209W, strain ssb2, stronger effect = lower value 0.989 | S. cerevisiae deletion strains, locus YNL233W, strain BNI4, stronger effect = lower value 0.999 | S. cerevisiae deletion strains, locus YNL248C, strain rpa49, stronger effect = lower value 0.984 | S. cerevisiae deletion strains, locus YNL250W, strain rad50, stronger effect = lower value 0.975 | S. cerevisiae deletion strains, locus YNL271C, strain bni1, stronger effect = lower value 0.988 | S. cerevisiae deletion strains, locus YNL298W, strain CLA4, stronger effect = lower value 0.989 | S. cerevisiae deletion strains, locus YNL307C, strain MCK1, stronger effect = lower value 0.999 | S. cerevisiae deletion strains, locus YNL322C, strain KRE1 (second series), stronger effect = lower value 0.972 | S. cerevisiae deletion strains, locus YNL322C, strain KRE1, stronger effect = lower value 1 | S. cerevisiae deletion strains, locus YNR049C, strain mso1, stronger effect = lower value 1.01 | S. cerevisiae deletion strains, locus YNR052C, strain pop2, stronger effect = lower value 0.99 | S. cerevisiae deletion strains, locus YOL006C, strain TOP1, stronger effect = lower value 1.03 | S. cerevisiae deletion strains, locus YOL012C, strain htz1 2.17 | S. cerevisiae deletion strains, locus YOL147C, strain pex11, stronger effect = lower value 0.998 | S. cerevisiae deletion strains, locus YOR001W, strain rrp6, stronger effect = lower value 0.974 | S. cerevisiae deletion strains, locus YOR061W, strain CKA2, stronger effect = lower value 1 | S. cerevisiae deletion strains, locus YOR069W, strain VPS5, stronger effect = lower value 1 | S. cerevisiae deletion strains, locus YOR070C, strain gyp1, stronger effect = lower value 0.976 | S. cerevisiae deletion strains, locus YOR080W, strain dia2, stronger effect = lower value 0.984 | S. cerevisiae deletion strains, locus YOR083W, strain WHI5, stronger effect = lower value 0.994 | S. cerevisiae deletion strains, locus YOR106W, strain vam3, stronger effect = lower value 0.989 | S. cerevisiae deletion strains, locus YOR136W, strain idh2, stronger effect = lower value 1.01 | S. cerevisiae deletion strains, locus YOR144C, strain elg1, stronger effect = lower value 0.999 | S. cerevisiae deletion strains, locus YOR184W, strain ser1, stronger effect = lower value 0.992 | S. cerevisiae deletion strains, locus YOR231W, strain MKK1, stronger effect = lower value 0.951 | S. cerevisiae deletion strains, locus YOR265W, strain rbl2, stronger effect = lower value 1 | S. cerevisiae deletion strains, locus YOR270C, strain vph1, stronger effect = lower value 1.02 | S. cerevisiae deletion strains, locus YOR290C, strain snf2, stronger effect = lower value 0.976 | S. cerevisiae deletion strains, locus YOR316C, strain cot1, stronger effect = lower value 1 | S. cerevisiae deletion strains, locus YPL051W, strain arl3, stronger effect = lower value 0.964 | S. cerevisiae deletion strains, locus YPL055C, strain LGE1, stronger effect = lower value 1.03 | S. cerevisiae deletion strains, locus YPL078C, strain atp4, stronger effect = lower value 0.974 | S. cerevisiae deletion strains, locus YPL106C, strain sse1, stronger effect = lower value 0.97 | S. cerevisiae deletion strains, locus YPL240C, strain hsp82, stronger effect = lower value 0.988 | S. cerevisiae deletion strains, locus YPL241C, strain CIN2, stronger effect = lower value 1.01 | S. cerevisiae deletion strains, locus YPL256C, strain CLN2, stronger effect = lower value 0.907 | S. cerevisiae deletion strains, locus YPR119W, strain clb2, stronger effect = lower value 0.994 | S. cerevisiae deletion strains, locus YPR141C, strain kar3, stronger effect = lower value 0.976 | S. cerevisiae deletion strains, locus YPR163C, strain tif3, stronger effect = lower value 1 | S. cerevisiae deletion strains, locus YPR167C, strain met16, stronger effect = lower value 0.999 | S. cerevisiae deletion strains, strain wtn01, stronger effect = lower value 0.999 | S. cerevisiae strains, strain wild type, stronger effect = lower value 1
